Common to all, as to parameters: scale not given: direction of the effect not stated beside the values
Assay [1] deals with Protein translocase subunit SecA (Escherichia coli (strain K12)) (UniProt P10408). Nature of the assay: Assay to Identify E. coli SecA ATPase Inhibitors. To be noted: 30 µM. Type of assay: functional.
For assay [2], the target named is T1, Ubiquitin-activating enzyme e1, putative (Leishmania donovani (strain BPK282A1)) (UniProt E9BSI1).
T1 sequence (whole entry): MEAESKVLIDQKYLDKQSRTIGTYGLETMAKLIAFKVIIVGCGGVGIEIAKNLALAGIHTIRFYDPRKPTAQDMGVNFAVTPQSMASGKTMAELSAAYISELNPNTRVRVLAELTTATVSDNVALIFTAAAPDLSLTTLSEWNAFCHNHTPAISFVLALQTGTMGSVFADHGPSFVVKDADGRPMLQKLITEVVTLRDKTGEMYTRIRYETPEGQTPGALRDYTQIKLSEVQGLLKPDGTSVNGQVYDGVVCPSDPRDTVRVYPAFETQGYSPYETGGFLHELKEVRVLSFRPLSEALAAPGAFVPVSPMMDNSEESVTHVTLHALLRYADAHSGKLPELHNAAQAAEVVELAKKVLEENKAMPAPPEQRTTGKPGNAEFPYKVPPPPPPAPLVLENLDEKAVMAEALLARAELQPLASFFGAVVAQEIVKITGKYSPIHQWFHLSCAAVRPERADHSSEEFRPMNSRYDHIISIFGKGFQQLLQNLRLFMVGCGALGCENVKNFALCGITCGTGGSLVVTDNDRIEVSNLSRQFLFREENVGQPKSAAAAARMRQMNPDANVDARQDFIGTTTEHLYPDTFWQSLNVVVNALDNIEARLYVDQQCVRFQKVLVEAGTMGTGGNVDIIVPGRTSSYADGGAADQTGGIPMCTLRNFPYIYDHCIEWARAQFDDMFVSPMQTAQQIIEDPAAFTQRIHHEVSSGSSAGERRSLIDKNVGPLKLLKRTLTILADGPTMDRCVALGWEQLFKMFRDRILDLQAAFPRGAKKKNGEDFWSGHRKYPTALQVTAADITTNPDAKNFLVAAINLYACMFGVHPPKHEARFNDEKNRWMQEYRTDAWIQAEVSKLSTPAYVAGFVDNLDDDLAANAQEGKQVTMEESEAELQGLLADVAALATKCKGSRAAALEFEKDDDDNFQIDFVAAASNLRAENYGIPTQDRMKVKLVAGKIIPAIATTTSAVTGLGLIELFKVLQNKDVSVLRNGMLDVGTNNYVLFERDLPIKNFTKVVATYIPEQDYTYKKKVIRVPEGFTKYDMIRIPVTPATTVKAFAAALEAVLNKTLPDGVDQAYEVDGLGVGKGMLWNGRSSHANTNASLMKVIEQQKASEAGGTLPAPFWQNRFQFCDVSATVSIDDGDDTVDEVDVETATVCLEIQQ
As to the kind of experiment: Leishmania donovani Ubiquitin Activating Enzyme (LdE1). To be noted: 30 µM. Type of assay: functional.

In assay [3] the target is AMP-activated protein kinase, AMPK (Homo sapiens) (UniProt P54646+O43741+P54619+Q9UGJ0+Q9Y478+Q13131+Q9UGI9). Nature of the assay: AMP-dependent Kinase enzyme assay. An in vitro enzyme assay that detects ADP turnover that is directly proportional to AMPK activity. This uses naive AMPK that is activated during the assay with MK-8722. The assay is classed as functional. To be noted: 30 µM.

The target of assay [4] is Sialic acid-binding Ig-like lectin 9 (Homo sapiens) (UniProt Q9Y336). As to the kind of experiment: Hs-Siglec9 ALPHAscreen SOP 20170721. To be noted: 10 µM. On the technique in general: Bead proximity is the source of the signal in Alpha formats.
Sequence of Sialic acid-binding Ig-like lectin 9 (Homo sapiens) (Q9Y336 whole entry): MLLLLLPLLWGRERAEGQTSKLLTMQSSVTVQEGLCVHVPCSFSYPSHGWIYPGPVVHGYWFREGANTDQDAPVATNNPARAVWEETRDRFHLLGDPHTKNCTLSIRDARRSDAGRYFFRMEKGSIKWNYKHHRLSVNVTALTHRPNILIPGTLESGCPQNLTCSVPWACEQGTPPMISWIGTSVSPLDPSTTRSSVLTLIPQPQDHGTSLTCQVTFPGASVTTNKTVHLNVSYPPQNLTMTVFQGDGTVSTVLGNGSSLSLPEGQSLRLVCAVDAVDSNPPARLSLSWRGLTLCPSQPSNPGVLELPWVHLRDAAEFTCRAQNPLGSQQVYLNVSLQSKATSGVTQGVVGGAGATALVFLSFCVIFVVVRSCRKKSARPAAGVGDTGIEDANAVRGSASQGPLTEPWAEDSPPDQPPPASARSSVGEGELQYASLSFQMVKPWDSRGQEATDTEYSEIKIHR
The test system of another assay is Trypanosoma cruzi. As to the kind of experiment: Trypanosoma cruzi phosphomannomutase and mannose-1-phosphate guanylyltransferase assay. The assay is classed as functional. To be noted: 10 µM.
The target of assay [5] is T2, Arginase-2, mitochondrial (Homo sapiens) (UniProt P78540).
T2 sequence (whole entry): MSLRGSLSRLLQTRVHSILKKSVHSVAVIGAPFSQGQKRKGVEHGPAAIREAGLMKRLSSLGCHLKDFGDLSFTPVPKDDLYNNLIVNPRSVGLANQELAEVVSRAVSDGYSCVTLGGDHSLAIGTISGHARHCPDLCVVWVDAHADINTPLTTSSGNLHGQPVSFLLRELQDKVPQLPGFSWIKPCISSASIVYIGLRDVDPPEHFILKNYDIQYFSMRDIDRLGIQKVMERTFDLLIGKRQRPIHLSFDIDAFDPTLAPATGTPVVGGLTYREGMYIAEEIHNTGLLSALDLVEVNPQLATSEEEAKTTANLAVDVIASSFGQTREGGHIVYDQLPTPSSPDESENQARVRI
Nature of the assay: in vitro enzyme assay to detect the production of urea directly proportional to the activity of Arginase II. Also: in the data most compounds retested in dose-response had high values. The assay is classed as functional. To be noted: 33.3 µM.

Assay [6] deals with T3, Proteasome subunit beta (Trypanosoma cruzi) (UniProt O96673).
T3 sequence (whole entry): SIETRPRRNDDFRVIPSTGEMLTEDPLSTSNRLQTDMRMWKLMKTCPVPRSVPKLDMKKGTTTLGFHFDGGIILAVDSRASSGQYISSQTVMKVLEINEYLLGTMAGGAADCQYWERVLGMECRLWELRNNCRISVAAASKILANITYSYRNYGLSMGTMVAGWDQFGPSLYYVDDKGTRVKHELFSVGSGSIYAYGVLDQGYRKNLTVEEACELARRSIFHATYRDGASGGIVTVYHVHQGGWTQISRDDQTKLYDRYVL
Nature of the assay: Trypanosoma cruzi proteasome chymotrypsin-like activity (TcProtChymo) assay. Also: in the data most compounds retested in dose-response had high values. Type of assay: functional. To be noted: 9.37 µM.

The species named for another assay is Homo sapiens. Nature of the assay: To identify inhibition of the IFN signalling (Jak-Stat) pathway via expression of an eGFP reporter gene under the control of an IFN-stimulated response element (ISRE) containing MxA promoter. Type of assay: functional. To be noted: 30 µM.
Assay [7] has as its target T4, Tyrosyl-tRNA synthetase, putative (Trypanosoma cruzi (strain CL Brener)) (UniProt Q4DSP6).
T4 sequence (whole entry): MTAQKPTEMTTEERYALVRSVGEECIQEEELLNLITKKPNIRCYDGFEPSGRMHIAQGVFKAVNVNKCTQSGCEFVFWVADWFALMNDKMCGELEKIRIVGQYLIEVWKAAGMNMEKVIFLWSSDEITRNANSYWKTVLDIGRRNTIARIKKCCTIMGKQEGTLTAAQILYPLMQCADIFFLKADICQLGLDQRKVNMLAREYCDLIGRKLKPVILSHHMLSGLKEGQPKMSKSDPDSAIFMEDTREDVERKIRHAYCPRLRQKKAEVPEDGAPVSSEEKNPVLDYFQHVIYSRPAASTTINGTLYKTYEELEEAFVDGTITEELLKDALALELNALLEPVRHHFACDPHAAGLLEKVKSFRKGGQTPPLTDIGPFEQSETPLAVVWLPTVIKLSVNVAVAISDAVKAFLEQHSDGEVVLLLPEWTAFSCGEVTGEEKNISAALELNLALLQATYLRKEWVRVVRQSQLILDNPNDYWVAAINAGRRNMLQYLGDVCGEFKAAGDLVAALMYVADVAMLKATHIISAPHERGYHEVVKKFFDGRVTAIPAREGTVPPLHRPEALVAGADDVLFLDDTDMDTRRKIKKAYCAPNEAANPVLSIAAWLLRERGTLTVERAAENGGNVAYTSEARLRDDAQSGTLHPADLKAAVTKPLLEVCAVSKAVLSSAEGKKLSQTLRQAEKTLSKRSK
Nature of the assay: Trypanosoma cruzi tyrosyl tRNA synthetase (TcYRS) _High Tyrosine SOP. Also: in the data most compounds retested in dose-response had high values. The assay is classed as functional. To be noted: 30 µM.

For assay [8], the target named is T4, Tyrosyl-tRNA synthetase, putative (Trypanosoma cruzi (strain CL Brener)). Nature of the assay: Trypanosoma cruzi tyrosyl tRNA synthetase (TcYRS) SOP. The assay is classed as functional. The settings on record: 30 µM.
Assay [9] concerns the target Chromo domain-containing protein 1 (Saccharomyces cerevisiae (strain ATCC 204508 / S288c) (Baker's yeast)) (UniProt P32657). As to the kind of experiment: ScCHD-1 Enzyme Inhibition Assay. Also: in the data most compounds retested in dose-response had high values. The assay is classed as functional. The settings on record: 30 µM.

SMILES strings stand for the structures. For some of these results: Potency and affinity values are given separately.

Sequence of Protein translocase subunit SecA (Escherichia coli (strain K12)) (P10408 whole entry): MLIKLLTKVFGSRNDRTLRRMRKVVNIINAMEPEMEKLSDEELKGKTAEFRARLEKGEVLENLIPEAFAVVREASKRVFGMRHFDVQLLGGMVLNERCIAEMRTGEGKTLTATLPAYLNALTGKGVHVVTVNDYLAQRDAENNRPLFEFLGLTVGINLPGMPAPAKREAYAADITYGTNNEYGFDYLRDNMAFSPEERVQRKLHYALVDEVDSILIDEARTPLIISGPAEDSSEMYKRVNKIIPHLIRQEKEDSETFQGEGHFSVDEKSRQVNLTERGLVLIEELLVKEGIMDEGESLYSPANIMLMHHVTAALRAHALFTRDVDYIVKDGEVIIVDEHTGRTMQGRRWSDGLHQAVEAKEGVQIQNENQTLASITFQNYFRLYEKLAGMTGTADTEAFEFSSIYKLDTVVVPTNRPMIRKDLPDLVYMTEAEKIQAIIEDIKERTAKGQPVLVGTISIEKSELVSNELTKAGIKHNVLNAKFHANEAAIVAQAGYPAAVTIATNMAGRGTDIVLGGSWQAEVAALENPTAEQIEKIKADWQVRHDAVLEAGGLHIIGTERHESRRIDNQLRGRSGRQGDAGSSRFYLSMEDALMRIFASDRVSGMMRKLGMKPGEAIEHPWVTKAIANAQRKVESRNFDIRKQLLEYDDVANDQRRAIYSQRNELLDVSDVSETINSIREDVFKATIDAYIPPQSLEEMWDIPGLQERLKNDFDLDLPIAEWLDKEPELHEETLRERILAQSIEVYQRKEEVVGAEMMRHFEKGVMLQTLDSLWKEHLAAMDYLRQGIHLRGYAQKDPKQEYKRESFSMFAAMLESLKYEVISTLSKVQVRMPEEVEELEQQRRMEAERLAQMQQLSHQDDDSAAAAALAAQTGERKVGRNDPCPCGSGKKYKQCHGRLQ
Sequence of Chromo domain-containing protein 1 (Saccharomyces cerevisiae (strain ATCC 204508 / S288c) (Baker's yeast)) (P32657 whole entry, the tested form may be a part): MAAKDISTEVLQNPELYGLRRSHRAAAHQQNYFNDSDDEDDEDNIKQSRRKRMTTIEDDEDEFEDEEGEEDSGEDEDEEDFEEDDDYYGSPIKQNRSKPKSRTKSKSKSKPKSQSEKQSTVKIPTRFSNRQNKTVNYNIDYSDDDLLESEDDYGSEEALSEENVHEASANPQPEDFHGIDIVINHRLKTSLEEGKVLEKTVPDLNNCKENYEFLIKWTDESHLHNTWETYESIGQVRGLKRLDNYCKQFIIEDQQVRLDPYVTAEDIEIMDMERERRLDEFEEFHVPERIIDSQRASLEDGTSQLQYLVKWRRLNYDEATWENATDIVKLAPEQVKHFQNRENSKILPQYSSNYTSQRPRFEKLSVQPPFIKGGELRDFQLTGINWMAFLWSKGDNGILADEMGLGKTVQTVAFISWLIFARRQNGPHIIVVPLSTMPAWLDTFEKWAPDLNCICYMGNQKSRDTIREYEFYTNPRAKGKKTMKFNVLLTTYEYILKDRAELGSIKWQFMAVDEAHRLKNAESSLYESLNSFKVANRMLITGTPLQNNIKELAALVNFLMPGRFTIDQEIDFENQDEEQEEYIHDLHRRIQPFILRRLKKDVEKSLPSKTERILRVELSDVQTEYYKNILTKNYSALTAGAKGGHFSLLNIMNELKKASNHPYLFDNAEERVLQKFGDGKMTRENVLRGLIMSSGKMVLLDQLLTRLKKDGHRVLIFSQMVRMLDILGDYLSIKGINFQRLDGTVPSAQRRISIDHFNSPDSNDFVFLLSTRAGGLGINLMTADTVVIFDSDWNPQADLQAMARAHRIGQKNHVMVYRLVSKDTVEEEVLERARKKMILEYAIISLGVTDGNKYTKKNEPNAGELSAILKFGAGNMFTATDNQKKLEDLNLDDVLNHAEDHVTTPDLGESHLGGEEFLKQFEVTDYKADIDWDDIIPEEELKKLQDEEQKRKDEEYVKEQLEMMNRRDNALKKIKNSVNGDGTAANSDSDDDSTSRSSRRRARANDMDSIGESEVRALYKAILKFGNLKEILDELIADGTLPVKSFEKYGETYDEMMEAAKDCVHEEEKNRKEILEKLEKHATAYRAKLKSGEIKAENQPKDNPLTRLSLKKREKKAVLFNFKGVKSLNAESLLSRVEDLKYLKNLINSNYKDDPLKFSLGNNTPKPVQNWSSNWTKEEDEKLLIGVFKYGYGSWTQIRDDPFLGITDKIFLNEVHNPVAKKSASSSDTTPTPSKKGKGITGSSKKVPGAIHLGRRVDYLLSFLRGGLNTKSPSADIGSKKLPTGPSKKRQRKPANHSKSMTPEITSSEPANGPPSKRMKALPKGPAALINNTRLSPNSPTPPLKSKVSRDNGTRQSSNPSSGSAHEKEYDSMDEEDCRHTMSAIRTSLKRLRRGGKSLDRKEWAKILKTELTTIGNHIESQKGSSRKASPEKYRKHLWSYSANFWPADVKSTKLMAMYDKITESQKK

As for `O=C(NCCC(=O)N1CCCCCC1)c1c(O)cc(F)cc1F`, the Percent Effect in [1] is -5.59%; in assay [2], 7.79%; in assay [3] it was 1.53%; in [4] it was -4.08%; in the assay with Trypanosoma cruzi it was 7.35%; in [5] it was -4%. The Percent Effect was 9.78% in [6]; 6.03% in the assay listed under Homo sapiens; 2.86% in assay [7]; 14.1% in assay [8]; -20.3% in assay [9].
For `CS(=O)(=O)NCc1nnc2n1CCN(CC1CC1)C2`, the Percent Effect in assay [1] is -5.86%; in assay [2], 8.11%; in assay [3], 5.91%; in assay [4], -4.89%; in the assay with Trypanosoma cruzi it was -0.293%; in assay [5], -2.23%. For the same compound, the Percent Effect in [6] was 18.6%; in the assay filed under Homo sapiens, -21.1%; in assay [7] it was 5.41%; in assay [8], 12.8%; in assay [9] it was -2.16%.
As for `O=C1[C@@H]2CCN(Cc3ccncc3)C[C@@H]2OCCN1c1ccccc1`, the Percent Effect is -4.52% in assay [1]; 8% in assay [2]; 4.63% in assay [3]; 0.633% in assay [4]; 4.33% in the assay with Trypanosoma cruzi; -3.5% in assay [5]. Besides, the Percent Effect is 15.6% in assay [6]; -13.1% in the assay filed under Homo sapiens; 8.51% in assay [7]; 14.1% in [8]; -5.17% in assay [9].
On to `Cc1cc(CN2CCN(CC(O)c3ccccc3)CC2)no1` (stereo not drawn), for which the Percent Effect is -5.4% in assay [1]; 10.1% in [2]; -4.74% in assay [3]; 1.14% in assay [4]; 7.65% in the assay with Trypanosoma cruzi; 2.28% in assay [5]. Besides, the Percent Effect is -0.0819% in [6]; -14.5% in the assay listed under Homo sapiens; 6.4% in [7]; 13.9% in [8]; -1.57% in assay [9].
For the compound `COCCOc1ccc(NC(=O)C2CCC2)cn1`, the Percent Effect in assay [1] was -2.7%; in assay [2], 17.7%; in assay [3], 1.58%; in assay [4], -6%; in the assay on Trypanosoma cruzi, 0.85%; in [5], 5.7%. For the same compound, the Percent Effect in [6] was 15.6%; in the assay listed under Homo sapiens, -2.54%; in assay [7], 9.36%; in assay [8], 16.5%; in assay [9] it was -6.65%.
As to `CCNc1cc2c(nn1)CCN(C(=O)c1ccc(NC3CC3)nc1)C2`, the Percent Effect is -3.24% in assay [1]; 0% in [2]; -3.65% in assay [3]; 11.3% in [4]; 3.38% in the assay with Trypanosoma cruzi; 1.15% in assay [5]. Further, the Percent Effect turned out to be 2.67% in assay [6]; 6.81% in the assay listed under Homo sapiens; 5.39% in assay [7]; 9.76% in [8]; 1.67% in assay [9].
Take `Cc1ncc(CN(C)C2CCCN(Cc3noc(C4CC4)n3)C2)s1` (stereo not drawn): the Percent Effect was -3.21% in assay [1]; 5.26% in assay [2]; -3.55% in assay [3]; 4.27% in assay [4]; 7.52% in the assay with Trypanosoma cruzi; -0.766% in assay [5]. Moreover, the Percent Effect in [6] is 8.02%; in the assay listed under Homo sapiens, 14.3%; in assay [7] it was 2.45%; in assay [8] it was 12.2%; in assay [9], -9.03%.
In the case of `c1ccc(NCc2cn3c(n2)CN(Cc2cccnc2)CC3)nc1`, the Percent Effect in [1] was -5.07%; in assay [2] it was 13.5%; in assay [3] it was 2.94%; in assay [4], -3.31%; in the assay on Trypanosoma cruzi, -2.83%; in [5], 4.78%. Moreover, the Percent Effect is 23.6% in assay [6]; 4.12% in the assay listed under Homo sapiens; -1.08% in assay [7]; 10.3% in assay [8]; 0.00712% in assay [9].

The values are drawn from ChEMBL document CHEMBL3988442, “University of Dundee, Small-Polar-MMV Screening Library” (2021).
